Assay outcomes deposited in PubChem by Broad Institute.
HIV Env fusion = inhibitors of HIV Env-mediated cell fusion | HeLa-JRFL Env/CEM21 cell fusion, luciferase | inhibition, % at 12.3 µM | 1.1% of 360,000 active | AID 651610;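 active = mean replicate inhibition score of at least 50 and every replicate individually at or above 50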;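 also: 0% = plate neutral controls and 100% = maraviroc near 300 nM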
F508del corr = CFTR F508del correction in bronchial cells; 0.36% of 350,000 active; AID 720511; CFBE cells, YFP halide quenching; stimulated with forskolin plus potentiator P3; % fluorescence drop versus neutral controls; activity (quench increase), % at 7.58 µM;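 active = mean added fluorescence quench of at least 8% versus neutral control, with both replicates also reaching 8%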;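 also: cells transiently co-express mutant CFTR-F508del with the halide-sensitive YFP; corrector assay measuring rescue of mutant channel to the surface after 24 h compound exposure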
GSIS activator = primary screen for activators of insulin secretion dependent on glucose, INS-1E cells, GLuc reporter luminescence | activation, % at 16.6 µM | INS-1E GLuc reporter insulin secretion, 2-3 h | 0.61% of 370,000 active;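 active = lowest replicate activation of at least 40%, so every replicate reaches that level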;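 also: 0% = median of neutral control wells and 100% = median of IBMX positive control wells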
PGC1a acetyl inh = PGC1a acetylation modulation, inhibitor mode; U2OS PGC1a acetylation, AlphaScreen anti-acetyl-lysine; with virally co-expressed GCN5 acetyltransferase; inhibition, % at 15.6 µM; 0.17% of 350,000 active; AID 651687;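 active = every replicate shows inhibition of at least 40%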;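 also: 0% = neutral control wells and 100% = positive control wells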
PAX8 inh HTS = inhibitors of PAX8 transcriptional activity in RMG-I cells. RMG-I TPO-luciferase reporter, SteadyGlo, 24 h. inhibition, % at 12.6 µM. 1.2% of 360,000 active. AID 652154;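 active = mean replicate inhibition at least 60% with every replicate also reaching 60%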;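 also: luciferase light reporting Pax8 driven TPO promoter activity; plate controls were median of neutral control wells for no effect and mitoxantrone controls for full effect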
EWS-Fli block = inhibitors of EWS/Fli oncoprotein transcriptional activity. A673 NR0B1-luciferase reporter, viability-normalised. inhibition, % at 12.6 µM. 0.67% of 350,000 active. AID 651661;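 active = mean inhibition of at least 50% after viability correction, with every replicate also passing that limit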;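 also: firefly luciferase signal divided by Alamar Blue viability fluorescence both relative to DMSO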
* = called active by the depositor; ? = inconclusive; · = no result given; [ ] = remark or other dose. This is a sample that favours compounds with a hit; in the whole collection about 2.7% have one here.

SMILES	HIV Env fusion	F508del corr	GSIS activator	PGC1a acetyl inh	PAX8 inh HTS	EWS-Fli block
O=C(CN(c1ccc(Cl)cc1)S(=O)(=O)c1ccc(Cl)c([N+](=O)[O-])c1)NCCc1ccc(F)cc1	-9.4	·	5.2	-14.2	11.1	·
Cc1nc2ccccc2c2c1CC(C(C)(Cl)Br)O2 (stereo not given)	73.9*	3.0	-47.4	1.0	16.0	22.3
FC(F)Oc1ccc(/C=N/NC(=S)Nc2cc(C(F)(F)F)ccc2Cl)cc1	-147.2	·	110.8*	·	-4.9	·
COc1cccc(-c2csc3ncnc(Sc4nnnn4C)c23)c1	-151.3	-10.9	52.9*	0.3	99.0*	18.7
CCN(CC)c1ccc(/C=N/N2CCOCC2)c(O)c1	-136.0	·	0.0	-1.0	-87.3	·
COC(=O)[C@@]12C[C@@H](CC(=O)N3CCN(C(=O)c4ccco4)CC3)C(=O)N(Cc3ccco3)C1=CCC(C)(C)C2	4.6	-3.5	-15.8	·	87.3*	-0.1
COc1ccc(/C(=C/c2ccc(OC(F)F)c(OC)c2)C(=O)O)cc1OC	-7.7	·	75.3*	·	-2.3	-6.4
Cc1cccc(C(=O)N(Cc2ccco2)c2c(N)n(Cc3ccccc3)c(=O)[nH]c2=O)c1	·	28.3*	21.4	·	12.6	-1.9
N#CC(C#N)=C1C=CC=CN1/C(=C\c1ccco1)C(=O)c1ccc(-c2ccccc2)cc1	-187.9	·	-32.3	·	92.4*	·
CO[C@@H](CN(C)S(=O)(=O)c1ccc(C)cc1)[C@H](C)CN([C@@H](C)CO)S(=O)(=O)c1cccc(Cl)c1	·	10.6*	-24.6	1.1	·	10.2
O=C(CC1CC1)Nc1ccc2c(c1)[C@H]1C[C@@H](CC(=O)NC3CCCCC3)O[C@@H](CO)[C@H]1O2	-19.2[16.7 µM]	-2.8	0.6	-2.5	2.3	-5.5
COc1cccc(S(=O)(=O)N(C)C[C@H]2Oc3ncc(-c4cccc(C(=O)N(C)C)c4)cc3C(=O)N([C@H](C)CO)C[C@@H]2C)c1	-32.1[16.7 µM]	2.8	-6.7	6.6	·	-5.6
CC(C)Cc1nc2oc3c(NCc4cccnc4)ncnc3c2c2c1CCC2	-9.3	·	75.3*	·	·	·
C[C@H]1CN([C@@H](C)CO)C(=O)c2cccc(NC(=O)c3ccncc3)c2O[C@@H]1CN(C)C(=O)Nc1ccccc1	·	-3.4	1.5	0.0	-8.9	8.1
COc1ccc2c3c(n(C)c2c1)[C@@H](CO)N(C(=O)C1CCOCC1)CC31CCN(Cc2cccc(F)c2)CC1	69.9*[16.7 µM]	?	-24.1	·	·	25.7
O=C(COc1ccccc1)N1CCN(c2ncccn2)CC1	15.6	0.0	-1.7	10.7	16.0	-10.6
COc1ccc(-n2nc([N+](=O)[O-])c(=NCc3cccnc3)n2O)cc1	·	-0.5	·	-10.2	145.9*	-8.2
COCCNC(=O)C[C@H]1CC[C@@H]2[C@H](COc3ccc(NC(=O)C4CCCC4)cc3C(=O)N2C)O1	-18.4[16.7 µM]	-2.2	-1.5	6.2	7.6	-1.8
COc1ccc(CN2CCNC(=O)C2CC(=O)NCCCn2nnc3ccccc32)cc1C (stereo not given)	60.9*	0.2	18.9	6.2	2.1	10.5
COCCNC(=O)[C@H]1[C@H](CO)[C@H]2Cn3c(ccc(-c4ccccc4F)c3=O)[C@H]2N1C(=O)C1CC1	·	-0.8	16.6	·	·	-4.9
CCN(CC)CCNc1ccc(C)c2sc3ccc(O)cc3c(=O)c12	-39.1	4.4	·	-89.3	40.1	8.3
COc1ccc(/C=C2\Sc3ccc(C(=O)N4CCN(Cc5ccccc5)CC4)cc3N(C)C2=O)cc1OC	19.8	0.0	5.0	·	77.2*	34.0
O=C(Nc1cc(Cl)ccc1F)c1ccc(-n2cncn2)c([N+](=O)[O-])c1	-1.0	1.2	1.4	·	-8.1	-6.8
CCCCCCn1c(SCC(C)C)nc2c1c(=O)[nH]c(=O)n2C	·	·	71.4*	-0.1	·	·
Cc1cc(C)cc(N(C(=O)C(F)(F)F)C(C(=O)NC2CCCCC2)c2cccs2)c1 (stereo not given)	35.0	·	47.1*	-8.1	·	·
SMILES	HIV Env fusion	F508del corr	GSIS activator	PGC1a acetyl inh	PAX8 inh HTS	EWS-Fli block
C[C@@H]1CN([C@@H](C)CO)C(=O)c2cc(NC(=O)CCC(F)(F)F)ccc2O[C@@H]1CN(C)S(=O)(=O)c1ccc(F)cc1	17.3[16.7 µM]	-0.8	-8.0	1.1	14.9	-4.4
CCOCCCn1c(SCC(=O)NCc2ccco2)nc2c(sc3ccccc32)c1=O	56.3*	·	-5.3	·	·	·
N#CC1=C(N)Oc2cc(N)ccc2C1c1ccccc1F (stereo not given)	10.7	-1.2	-6.9	2.6	39.4	54.5*
C[C@H](CO)N1C[C@H](C)[C@@H](CN(C)CC2CCCCC2)OCCCC[C@H](C)Oc2ccc(NC(=O)Nc3cccc4ccccc34)cc2C1=O	-12.5[16.7 µM]	1.4	-6.0	1.9	-14.2	7.1
C[C@@H]1CN([C@@H](C)CO)C(=O)c2cc(NC(=O)C3CCCCC3)ccc2O[C@@H]1CN(C)S(=O)(=O)c1cn(C)cn1	-36.9[16.7 µM]	1.2	8.1	-1.0	·	2.5
CCCCCCCCN1C(=O)[C@H](CC(=O)NCc2cccs2)C[C@@]2(C(=O)OCC)CCCC=C12	88.2*	-0.6	-32.0	·	27.0	13.1
